From PubChem BioAssay
Activity calls are given as the source filed them. Unless noted, no rule for the calls is given here.

Tests used:
[1] = anti-His antibody binders, primary screen, artefact control for SMM control protein annotation, biochemical, small-molecule microarray, 635 nm fluorescence (AID 1128); details: anti-His Alexa647 antibody binding, higher = more signal;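 also: score merges feature fluorescence with signal-to-noise for each printed compound spot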
[2] = test system: Human papillomavirus type 1a E7 protein (residues 1-88); test: HPV1a E7 small-molecule binders, primary screen, biochemical, small-molecule microarray, residues 1-88, 635 nm (AID 1129); details: small-molecule microarray binding, fluorescence 635 nm; higher = more signal
[3] = molecular target: Focal adhesion kinase 1 (Homo sapiens) (UniProt Q05397); test: small-molecule microarray binders of FAK, primary screen, biochemical, 635/667 nm fluorescence, BSA, DTT (AID 1130); details: PTK2 binding, 635 nm fluorescence, higher = more signal;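 also: composite of spot emission at 667 nm and signal to noise over triplicate slides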
[4] = test system: Fibrinogen (Alexa647-labelled); test: fibrinogen binders on compound microarrays, profiling panel, artefact control for SMM control-protein annotation, biochemical, small-molecule microarray, 635/667 nm fluorescence (AID 1131); details: fibrinogen-A647 binding fluorescence, higher = more signal;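 also: z-score merges 667 nm fluorescence with per-spot signal-to-noise over triplicate slides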
[5] = molecular target: Follistatin (Homo sapiens) (UniProt P19883); test: follistatin binders on small-molecule microarrays, primary screen, biochemical, small-molecule microarray, 635/667 nm fluorescence (AID 1132); details: FST binding, 635 nm fluorescence, higher = more signal
[6] = molecular target: Fibroblast growth factor 2 (Homo sapiens) (UniProt P09038); test: FGF2 binders on small-molecule microarrays, primary screen, biochemical, small-molecule microarray, 635/667 nm fluorescence (AID 1133); details: small-molecule microarray binding, FGF2, fluorescence 635/667; higher = more signal
[7] = mitochondrial membrane potential change in A549 cells, profiling panel, cell-based, JC-1 fluorescence, basal, 24 h, 100 nL (AID 1138); details: higher = more signal;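 also: A549 lung adenocarcinoma cells under basal conditions with no added stimulus; test concentration not given here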
[8] = test system: Lefty1; test: Lefty1 binders on small-molecule microarrays, primary screen, biochemical, small-molecule microarray, 635/667 nm fluorescence (AID 1139); details: small-molecule microarray binding, fluorescence 635/667; higher = more signal
[9] = test system: wheat germ agglutinin (Triticum aestivum), Alexa647-labelled; test: wheat germ agglutinin binders on compound microarrays, profiling panel, artefact control for SMM control-protein annotation, biochemical, small-molecule microarray, 635/667 nm fluorescence (AID 1140); details: WGA-A647 binding, 635 nm fluorescence, higher = more signal;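 also: score merges 667 nm feature emission with signal to noise over triplicate slides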
[10] = molecular target: Luciferin 4-monooxygenase (Photinus pyralis) (UniProt P08659); test: firefly luciferase enzyme inhibitors, primary screen, biochemical, luminescence, purified enzyme, 2006 set (AID 1141); details: SteadyGlo luminescence, 30 min, higher = more signal, called active from +8 up or from −8 down;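 also: cell-free assay with purified firefly luciferase at 100 ng per well in PBS; test concentration not given here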
[11] = test system: Wnt5a (protein binding on small-molecule microarray); test: Wnt5a binders on small-molecule microarray, primary screen, biophysical, 635/667 nm fluorescence (AID 1142); details: 635 nm fluorescence, higher = more signal;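 also: fluorescence read at 667 nm with signal to noise per printed feature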
[12] = cell viability in Huh7 cells, primary screen, cytotoxicity control for HCV replication inhibitor project, CellTiter-Glo luminescence, basal, 48 h (AID 1143); details: Huh7 HCV replicon, higher = more signal, called active from +8 up or from −8 down;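 also: Huh7 hepatoma cells carrying a hepatitis C replication reporter with no stimulus; test concentration not given here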
[13] = P. aeruginosa biofilm formation inhibitors, primary screen, PAO1 strain, BacTiter-Glo luminescence, LB-PBS (AID 1144); details: 12 h, higher = more signal
[14] = CREB reporter modulators without forskolin, primary screen, cell-based, PC12, CRE-LacZ reporter, unstimulated (AID 1145); details: no forskolin, luminescence, 4.5 h, higher = more signal, called active from +8 up or from −8 down
[15] = CREB reporter modulators under forskolin, primary screen, cell-based, PC12, CRE-LacZ reporter, forskolin-stimulated (AID 1146); details: luminescence, 4.5 h, higher = more signal, called active from +8 up or from −8 down;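 also: PC12 cells with 6xCRE LacZ reporter stimulated by forskolin 10 µM; beta-galactosidase reporter signal reflecting CREB driven transcription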
[16] = molecular target: Streptavidin (Streptomyces avidinii) (UniProt P22629); test: streptavidin binders on small-molecule microarray, primary screen, artefact control for SMM compound annotation, biophysical, 635/667 nm fluorescence (AID 1147); details: streptavidin binding, higher = more signal;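 also: signal reflects streptavidin binding to arrayed compounds as a control protein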
[17] = small-molecule binders of probe aInhba, primary screen, biochemical, small-molecule microarray, 635/667 nm fluorescence (AID 1148); details: higher = more signal;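 also: score merges 667nm spot fluorescence with signal-to-noise for antibody binding to printed compounds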
[18] = molecular target: Torsin-1A (Homo sapiens) (UniProt O14656); test: torsin A binders from cell lysate, primary screen, small-molecule microarray, wild-type, 635/667 nm (AID 1149); details: COS7 hTOR1A-WT lysate, 635 nm fluorescence, higher = more signal
[19] = molecular target: Torsin-1A (Homo sapiens) (UniProt O14656); test: small-molecule binders of mutant TOR1A in lysate, primary screen, cell lysate, small-molecule microarray, COS7 lysate, 635/667 nm fluorescence (AID 1150); details: COS7 hTOR1A mutant lysate, 635 nm fluorescence, higher = more signal;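 also: score pools 667 nm emission and signal to noise measuring lysate protein binding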
[20] = test system: Sonic hedgehog protein (Shh); test: small-molecule binders of Shh protein, primary screen, biochemical, small-molecule microarray, 635/667 nm fluorescence (AID 1151); details: small-molecule microarray binding, 635 nm fluorescence; higher = more signal;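 also: Shh protein binding to compounds spotted on small-molecule microarray slides; score combines spot fluorescence intensity with signal-to-noise across triplicate slides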

Sequence of Torsin-1A (Homo sapiens) (O14656 whole entry, looked up): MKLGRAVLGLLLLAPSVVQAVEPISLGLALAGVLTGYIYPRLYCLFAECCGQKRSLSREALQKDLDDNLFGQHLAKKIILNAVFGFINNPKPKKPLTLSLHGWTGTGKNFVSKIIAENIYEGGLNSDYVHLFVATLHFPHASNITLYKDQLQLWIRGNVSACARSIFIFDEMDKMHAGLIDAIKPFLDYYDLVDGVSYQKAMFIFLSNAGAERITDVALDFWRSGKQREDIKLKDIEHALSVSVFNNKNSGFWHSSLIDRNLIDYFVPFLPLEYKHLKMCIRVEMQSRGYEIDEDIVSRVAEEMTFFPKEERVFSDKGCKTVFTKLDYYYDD
Sequence of Luciferin 4-monooxygenase (Photinus pyralis) (P08659 whole entry, looked up): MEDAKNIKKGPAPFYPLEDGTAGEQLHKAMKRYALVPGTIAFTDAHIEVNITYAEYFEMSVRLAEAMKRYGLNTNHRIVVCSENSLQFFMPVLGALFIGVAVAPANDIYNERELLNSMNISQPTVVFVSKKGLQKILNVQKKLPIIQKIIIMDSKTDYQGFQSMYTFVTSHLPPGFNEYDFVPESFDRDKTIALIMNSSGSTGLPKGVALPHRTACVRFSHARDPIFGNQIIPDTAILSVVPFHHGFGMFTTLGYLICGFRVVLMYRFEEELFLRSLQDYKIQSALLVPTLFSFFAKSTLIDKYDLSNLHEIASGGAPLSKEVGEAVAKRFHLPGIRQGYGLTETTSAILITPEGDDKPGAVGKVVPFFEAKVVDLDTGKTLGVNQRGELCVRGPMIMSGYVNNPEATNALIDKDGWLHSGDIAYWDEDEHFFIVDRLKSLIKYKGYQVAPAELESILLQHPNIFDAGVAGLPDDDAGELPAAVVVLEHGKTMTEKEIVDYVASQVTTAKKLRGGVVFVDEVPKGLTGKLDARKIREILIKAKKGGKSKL
Sequence of Follistatin (Homo sapiens) (P19883 whole entry, looked up): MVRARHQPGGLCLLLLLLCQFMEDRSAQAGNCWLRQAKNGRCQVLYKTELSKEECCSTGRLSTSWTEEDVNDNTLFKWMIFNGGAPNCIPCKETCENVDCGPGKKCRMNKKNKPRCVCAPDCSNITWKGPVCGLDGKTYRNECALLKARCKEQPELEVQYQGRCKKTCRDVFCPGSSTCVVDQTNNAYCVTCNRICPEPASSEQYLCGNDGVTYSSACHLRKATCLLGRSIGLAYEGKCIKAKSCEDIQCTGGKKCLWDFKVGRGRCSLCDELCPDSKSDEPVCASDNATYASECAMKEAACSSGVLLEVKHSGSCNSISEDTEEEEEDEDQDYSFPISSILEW
Sequence of Focal adhesion kinase 1 (Homo sapiens) (Q05397 whole entry, looked up): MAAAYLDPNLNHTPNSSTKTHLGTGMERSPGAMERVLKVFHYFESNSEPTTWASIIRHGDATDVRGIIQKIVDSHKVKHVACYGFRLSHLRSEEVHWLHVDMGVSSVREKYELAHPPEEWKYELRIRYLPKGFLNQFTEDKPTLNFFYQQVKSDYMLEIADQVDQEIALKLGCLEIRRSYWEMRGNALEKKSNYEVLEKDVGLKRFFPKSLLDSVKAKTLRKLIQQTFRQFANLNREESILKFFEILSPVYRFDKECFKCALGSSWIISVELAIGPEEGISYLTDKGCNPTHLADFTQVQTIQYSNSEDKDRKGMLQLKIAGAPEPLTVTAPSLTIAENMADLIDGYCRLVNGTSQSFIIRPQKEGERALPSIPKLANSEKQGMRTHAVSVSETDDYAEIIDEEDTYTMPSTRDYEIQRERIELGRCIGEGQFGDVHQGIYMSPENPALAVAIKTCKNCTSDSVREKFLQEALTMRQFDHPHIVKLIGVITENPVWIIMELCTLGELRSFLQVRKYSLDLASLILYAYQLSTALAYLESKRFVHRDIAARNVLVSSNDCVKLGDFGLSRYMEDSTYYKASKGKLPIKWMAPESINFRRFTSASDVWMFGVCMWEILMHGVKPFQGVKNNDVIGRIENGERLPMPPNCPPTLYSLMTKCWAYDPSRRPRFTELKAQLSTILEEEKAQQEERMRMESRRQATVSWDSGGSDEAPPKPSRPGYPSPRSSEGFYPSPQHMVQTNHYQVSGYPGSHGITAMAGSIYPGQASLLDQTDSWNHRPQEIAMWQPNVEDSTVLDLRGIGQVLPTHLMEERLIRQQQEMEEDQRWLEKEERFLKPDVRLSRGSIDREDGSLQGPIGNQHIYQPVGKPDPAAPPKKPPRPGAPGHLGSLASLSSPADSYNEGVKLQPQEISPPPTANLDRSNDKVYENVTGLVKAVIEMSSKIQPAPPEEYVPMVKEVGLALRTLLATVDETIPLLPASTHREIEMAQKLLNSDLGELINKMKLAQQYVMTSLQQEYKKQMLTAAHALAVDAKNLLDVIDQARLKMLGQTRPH
Sequence of Fibroblast growth factor 2 (Homo sapiens) (P09038 whole entry, looked up): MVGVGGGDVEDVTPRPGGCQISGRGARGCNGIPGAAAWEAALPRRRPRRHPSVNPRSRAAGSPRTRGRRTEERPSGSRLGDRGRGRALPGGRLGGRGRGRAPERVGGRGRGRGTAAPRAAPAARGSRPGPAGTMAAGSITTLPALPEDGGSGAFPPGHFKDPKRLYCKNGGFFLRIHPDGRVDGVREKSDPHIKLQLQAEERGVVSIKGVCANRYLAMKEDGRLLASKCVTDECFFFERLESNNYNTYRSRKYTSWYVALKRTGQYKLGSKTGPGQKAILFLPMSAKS
Sequence of Streptavidin (Streptomyces avidinii) (P22629 whole entry, looked up): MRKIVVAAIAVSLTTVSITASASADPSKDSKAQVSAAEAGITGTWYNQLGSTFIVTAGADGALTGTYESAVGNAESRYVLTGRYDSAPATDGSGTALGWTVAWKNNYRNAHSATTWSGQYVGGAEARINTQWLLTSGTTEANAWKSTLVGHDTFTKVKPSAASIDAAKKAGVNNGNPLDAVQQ

Row | Structure (SMILES) | composite z-score [1] | composite z-score [2] | composite z-score [3] | composite z-score [4] | composite z-score [5] | composite z-score [6] | z-score [7] | composite z-score [8] | composite z-score [9] | z-score [10] | composite z-score [11] | z-score [12] | z-score [13] | z-score [14] | z-score [15] | composite z-score [16] | composite z-score [17] | composite z-score [18] | composite z-score [19] | composite z-score [20]
1 | COCCn1c(C(=O)N(C)C)cc2c1C[C@H]1CN(C(=O)c3ccccc3)[C@@](Cc3ccc(OC)cc3)(C(=O)OC)[C@@H]21 | 1.59 | 1.04 | 0.585 | 0.837 | 0.571 | -0.226 | 1.66 | -0.201 | 0.94 | 0.75 (inactive) | 0.198 | -1.27 (inactive) | 0.491 (inactive) | 0.776 (inactive) | 0.0711 (inactive) | 0.572 | -0.0237 | 0.236 | 1.11 | -0.472
2 | CC(C)(C)N1CC=CC23O[C@@H]4C=CCOC(=O)[C@@H]4[C@H]2C(=O)N(CCO)[C@@H]3C1=O (stereo not given in full) | 1.6 | -0.539 | -0.747 | -2.09 | -0.262 | -1.36 | 0.257 | -0.0106 | -0.155 | -0.387 (inactive) | -0.887 | 0.262 (inactive) | 1.7 (inactive) | 0.744 (inactive) | 1.07 (inactive) | -1.61 | -0.32 | -2.49 | -1.07 | -0.863
3 | C[C@]1(C(=O)O)c2ccccc2C(=O)N(Cc2cc(F)cc(C(F)(F)F)c2)[C@H]1c1ccc(CO)cc1 | 0.201 | 0.349 | 0.263 | 0.955 | 0.88 | 0.299 | -1.06 | 0.956 | 0.0471 | 0.759 (inactive) | -0.0056 | -2.56 (inactive) | -2.17 (inactive) | -0.502 (inactive) | -0.172 (inactive) | 0.0949 | -0.152 | -0.0875 | 0.154 | 0.505
4 | CCOc1cc(C(O)C2C=CC3C(=O)N(c4ccccc4)C(=O)C3N2Nc2ccccc2F)ccc1O (stereo not given) | 0.532 | 0.316 | -0.0063 | -0.428 | 0.106 | -0.107 | -0.638 | -0.541 | 0.886 | -1.38 (inactive) | 0.482 | 0.777 (inactive) | -0.545 (inactive) | 0.815 (inactive) | 0.63 (inactive) | 0.376 | 0.75 | -0.166 | 0.407 | -0.663
5 | COc1ccc(C#Cc2ccc3c(c2)[C@]2(C(=O)N3)[C@H](C(=O)O)[C@H]3C(=O)O[C@H](c4ccccc4)[C@H](c4ccccc4)N3[C@@H]2c2ccccc2OCCO)cc1 | 3.16 | 1.17 | 0.352 | 0.955 | 1.19 | 1.25 | -2.71 | 1.04 | 1.02 | -5.71 (inactive) | 0.119 | -5.87 (inactive) | -1.75 (inactive) | 1.43 (inactive) | 4.81 (inactive) | 0.904 | -0.413 | 0.65 | 0.643 | 1.63
6 | CC(C)(C)OC(=O)CC[C@@]1(C(=O)NCCN2CCOCC2)N=C(c2ccc(OCCCO)cc2)O[C@@H]1c1ccccc1CN=[N+]=[N-] | 0.384 | 0.372 | 0.499 | 1.01 | -0.0674 | -0.495 | -0.293 | -0.0313 | 0.608 | -4.33 (inactive) | -0.119 | 0.0704 (inactive) | -0.495 (inactive) | -0.277 (inactive) | 0.54 (inactive) | 1.01 | -0.0494 | -0.428 | 0.467 | -0.919
7 | CC(C)=C1C(=O)C(c2ccccc2)=C2CN3C(=O)N(CCc4ccccc4)C(=O)[C@]3(C)[C@H]21 | -0.0854 | 0.871 | 0.701 | 0.679 | 0.21 | -0.648 | 1.77 | -0.455 | 0.673 | 0.0775 (inactive) | -0.0006 | -2.42 (inactive) | 0.64 (inactive) | 0.0177 (inactive) | 0.839 (inactive) | 0.509 | -0.016 | -0.656 | -0.124 | -0.223
8 | C=CCC(OC(C)=O)[C@@H]1[C@@H](N(Cc2cccc3ccccc23)C(=O)Cc2ccc(OC)cc2)c2cc(OCCCO)ccc2N1C(=O)c1ccc2ccccc2c1 (stereo not given in full) | -0.185 | -0.322 | 0.321 | 0.475 | 0.792 | -0.0926 | 0.0343 | 0.143 | 0.453 | 0.851 (inactive) | -0.186 | -3.04 (inactive) | -0.719 (inactive) | 0.0458 (inactive) | -0.383 (inactive) | 0.172 | -0.152 | 0.794 | -0.118 | 0.239
9 | COCCOC(=O)N1C(=O)[C@@]2(c3cc(C#CCC(C(=O)OC)C(=O)OC)ccc31)[C@H](C(=O)Nc1nc3ccccc3s1)[C@H]1C(=O)O[C@H](c3ccccc3)[C@H](c3ccccc3)N1[C@@H]2c1ccc(OCCO)cc1 | 2.33 | 0.988 | 0.35 | 0.746 | 1.39 | 1.79 | -2.33 | 1.64 | 0.44 | -4.07 (inactive) | 0.555 | -0.835 (inactive) | -0.00208 (inactive) | 1.71 (inactive) | 0.323 (inactive) | 0.532 | 0.79 | 1.07 | 0.596 | 2.23
10 | C=CCNC(=O)[C@H]1[C@@H]2C(=O)O[C@@H](c3ccccc3)[C@@H](c3ccccc3)N2[C@@H](c2ccccc2OCCO)[C@]12C(=O)N(C(=O)OCCOC)c1ccc(C#Cc3ccc(OC)cc3)cc12 | 0.63 | 1.19 | 0.723 | 0.732 | 0.406 | 0.235 | -0.844 | 0.407 | 0.924 | -1.05 (inactive) | 0.571 | -2.77 (inactive) | -0.394 (inactive) | 1.12 (inactive) | -0.261 (inactive) | 0.12 | -0.149 | 0.292 | 0.51 | 0.168
